In PubChem BioAssay (NCATS):
Inconclusive results are not listed. Entries that show only a call come without a potency. Calls of active or inactive are those of the source. The call rests on the fitted dose curve; in most records, active means well fitted inhibition curve with a large enough effect; inconclusive means small, poorly fitted or top-dose-only effect; inactive means no such curve, though single readings can be large or run the other way.

test system: Zika virus NS2B-NS3 protease (unlinked complex); assay: Primary screen GU Rhodamine qHTS for Zika virus inhibitors: Unlinked NS2B-NS3 protease assay (AID 1347159); details: Recombinant ZIKV NS2B-NS3 protease, Rhodamine110 substrate fluorescence; series mostly up to 107 µM; further: nearly all actives have a fitted effect of over 60% in size; further: potency means the concentration at half of the fitted maximal effect
Summary of the method: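 Percent inhibition came from the 15-min rise in Rhodamine110 fluorescence (1.5 microM substrate, ~15% conversion), normalized to no-inhibitor and no-enzyme wells and Hill-fitted. Unlinked protease, 25 nM, pH 8.0 Tris buffer; compounds up to 114 microM, 15-min preincubation.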

Structure (SMILES) | Potency
C=C1C(=O)O[C@@H]2/C=C(/C)[C@@H](OC(C)=O)C/C=C(\C)C[C@@H](OC(=O)/C(=C/CO)CO)[C@@H]12 | inactive
CN1CCC(NC(=O)c2cc(-c3c(O)cc(O)cc3Oc3ccc([N+](=O)[O-])cc3)on2)CC1 | inactive
CC1(C)Oc2ncnc(N)c2N=C1c1ccc(C23CCC(CC(=O)O)(CC2)CC3)cc1 | 50.1 µM (active)
COc1cc2c(cc1OCCCN1CCCC1)N=C(N)C21CCC1 | inactive
O=C(/C=C/c1ccccc1O)O[C@@H]1O[C@H](CO)[C@@H](O)[C@H](O)[C@H]1O | inactive
CC1(C)CC[C@]23CO[C@@]4(CCC5[C@@]6(C)CC[C@H](O[C@@H]7OC[C@H](O[C@@H]8O[C@H](CO)[C@@H](O)[C@H](O)[C@H]8O[C@@H]8OC[C@@H](O)[C@H](O)[C@H]8O)[C@H](O)[C@H]7O)[C@@](C)(CO)C6CC[C@@]5(C)[C@]4(C)CC2=O)[C@@H]3C1 (stereo partly drawn) | inactive
c1cc(NCCc2c[nH]c3ccccc23)cc(Nc2ccncc2)c1 | inactive
C=C1CCC2C(C)(C(=O)O)CCCC2(C)C1CCC1=CCOC1=O (stereo not drawn) | inactive
C[C@@H]1CC[C@]2(C(=O)O)CC[C@]3(C)C(=CCC4[C@@]5(C)CC[C@H](O)[C@](C)(C(=O)O)C5CC[C@]43C)C2[C@]1(C)O (stereo partly drawn) | inactive
CN1CCN(C2=Nc3ccccc3Nc3ccc(Cl)cc32)CC1 | inactive
C=C1CC[C@@H]2[C@](C)(CO)[C@H](O)CC[C@@]2(C)[C@@H]1CC(=O)C1=CCOC1=O | inactive
C/C(=C\CO[C@@H]1O[C@H](CO[C@H]2OC[C@](O)(CO)[C@H]2O)[C@@H](O)[C@H](O)[C@H]1O)C(C)(C)O | inactive
Cc1ccc(C)c(NS(=O)(=O)c2cc(C(=O)Nc3ccccc3-c3ccccc3)ccc2C)c1 | inactive
C/C=C(\C)C(=O)OC1C(C)C2(O)C(C=C(CO)CC3(O)C(=O)C(C)=CC32)C2C(C)(C)C12OC(=O)C(C)C (stereo not drawn) | inactive
N#Cc1ccc(COC[C@H]2O[C@@H](n3c(NCc4ccc(Cl)c(Cl)c4)nc4c(N)ncnc43)[C@H](O)[C@@H]2O)cc1 | inactive
COC1CC(O[C@H]2CC[C@]3(C)C4CC[C@]5(C)C(C6=CC(=O)OC6)=CCC56OC46CC[C@@H]3C2)OC(C)C1O[C@@H]1O[C@H](CO[C@@H]2O[C@H](CO)[C@@H](O)[C@H](O)[C@H]2O)[C@@H](O)[C@H](O)[C@H]1O (stereo partly drawn) | inactive
Cc1nc(NC(=O)N2CCCC2C(N)=O)sc1-c1ccnc(C(C)(C)C(F)(F)F)c1 (stereo not drawn) | inactive
C[C@H](Oc1cc(-n2cnc3ccc(CN4CCN(C)CC4)cc32)sc1C(N)=O)c1ccccc1C(F)(F)F | inactive
OC(CC1c2ccccc2-c2cncn21)C1CCCCC1 (stereo not drawn) | inactive
CC(C)/C=C1\NC(=O)C(C(C)C)n2c1nc1ccccc1c2=O (stereo not drawn) | inactive

Structure (SMILES) | Potency
CC(C)CCNc1ncccc1C(=O)N1CCN(Cc2ccccc2)CC1 | inactive
COc1cc2nc(N3CCN(C(=O)COc4c(OC)cccc4C(C)C)CC3)nc(N)c2cc1OC | inactive
CN(c1ccc(NC(=O)Nc2ccccc2)cc1)S(=O)(=O)c1cnn(-c2ccc(F)cc2)c1 | inactive
O=c1[nH]c2ccccc2n1CCN1CCN(c2cccc(C(F)(F)F)c2)CC1 | inactive
C/C=C(\C)C(=O)O[C@H]1C=CC(=O)O[C@H]1/C=C/[C@@H](O)[C@H](C)O | inactive
CCn1c(-c2nonc2N)nc2c(C#CCO)ncc(OCCCN)c21 | inactive
COc1ccc(CNCc2cccc3ccccc23)cc1 | inactive
Cn1ncc(Cl)c1-c1cc(C(=O)N[C@H](CN)Cc2ccc(F)c(F)c2)oc1Cl | inactive
CC(C)CCNC(=O)[C@H](CC(C)C)NC(=O)[C@H]1O[C@@H]1C(=O)O | inactive
CCN(CC)CCCCCCNc1cc(OC)cc2c(C)ccnc12 | inactive
COCC(c1ccc(C(F)(F)F)cc1)N1CCN(C2(C)CCN(C(=O)c3c(C)ncnc3C)CC2)CC1C (stereo not drawn) | inactive
COc1cc(NC(=O)c2cccc(-n3cc(NC(=O)Nc4cccc(C)c4)cn3)c2)cc(OC)c1OC | inactive
CC1(C)CN(C(=O)c2ccc(-c3cccc4nc(NC(=O)C5CC5)nn34)cc2)C1 | inactive
COC(CCc1ccc(O)cc1)CC(=O)CCc1ccc(O)cc1 (stereo not drawn) | inactive
C[C@@H]1C[C@H](C)CN(CCC(=O)Nc2ccc(Br)cc2)C1 | inactive
CC(=O)Nc1nc(C)c(-c2nc(N3CCCC(O)C3)no2)s1 (stereo not drawn) | inactive
CC1CCCC[C@H]2C(=O)C=C[C@H](O)[C@@H]2CC(=O)O1 (stereo partly drawn) | inactive
CCCc1cc(C)[nH]c(=O)c1CNC(=O)c1cc(-c2ccnc(N3CCN(C)CC3)c2)cc2c1cnn2C(C)C | inactive
C[C@H](CN(C)C)Oc1nc(Nc2cc3cccc(Cl)c3cn2)cnc1C#N | inactive

test system: Zika virus NS2B-NS3 protease (linked construct); assay: Primary screen NINDS Rhodamine qHTS for Zika virus inhibitors (AID 1347160); details: purified NS2B-NS3 protease, Rhodamine110 substrate fluorescence; series mostly up to 57.1 µM; further: nearly all actives have a fitted effect of over 55% in size
Summary of the method: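 Rhodamine110-peptide cleavage (1.5 µM substrate) by 25 nM linked NS2B-NS3 enzyme at pH 8.0 (Tris, Tween 20), after 15 min RT preincubation with compounds; 15-min fluorescence change normalized to controls and Hill-fitted.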

Structure (SMILES) | Potency
C=C1C(=O)O[C@@H]2/C=C(/C)[C@@H](OC(C)=O)C/C=C(\C)C[C@@H](OC(=O)/C(=C/CO)CO)[C@@H]12 | inactive
CN1CCC(NC(=O)c2cc(-c3c(O)cc(O)cc3Oc3ccc([N+](=O)[O-])cc3)on2)CC1 | inactive
CC1(C)Oc2ncnc(N)c2N=C1c1ccc(C23CCC(CC(=O)O)(CC2)CC3)cc1 | inactive
COc1cc2c(cc1OCCCN1CCCC1)N=C(N)C21CCC1 | inactive
O=C(/C=C/c1ccccc1O)O[C@@H]1O[C@H](CO)[C@@H](O)[C@H](O)[C@H]1O | inactive
CC1(C)CC[C@]23CO[C@@]4(CCC5[C@@]6(C)CC[C@H](O[C@@H]7OC[C@H](O[C@@H]8O[C@H](CO)[C@@H](O)[C@H](O)[C@H]8O[C@@H]8OC[C@@H](O)[C@H](O)[C@H]8O)[C@H](O)[C@H]7O)[C@@](C)(CO)C6CC[C@@]5(C)[C@]4(C)CC2=O)[C@@H]3C1 (stereo partly drawn) | inactive
c1cc(NCCc2c[nH]c3ccccc23)cc(Nc2ccncc2)c1 | inactive
C=C1CCC2C(C)(C(=O)O)CCCC2(C)C1CCC1=CCOC1=O (stereo not drawn) | inactive
C[C@@H]1CC[C@]2(C(=O)O)CC[C@]3(C)C(=CCC4[C@@]5(C)CC[C@H](O)[C@](C)(C(=O)O)C5CC[C@]43C)C2[C@]1(C)O (stereo partly drawn) | inactive
CN1CCN(C2=Nc3ccccc3Nc3ccc(Cl)cc32)CC1 | inactive
C=C1CC[C@@H]2[C@](C)(CO)[C@H](O)CC[C@@]2(C)[C@@H]1CC(=O)C1=CCOC1=O | inactive
C/C(=C\CO[C@@H]1O[C@H](CO[C@H]2OC[C@](O)(CO)[C@H]2O)[C@@H](O)[C@H](O)[C@H]1O)C(C)(C)O | inactive
Cc1ccc(C)c(NS(=O)(=O)c2cc(C(=O)Nc3ccccc3-c3ccccc3)ccc2C)c1 | inactive
C/C=C(\C)C(=O)OC1C(C)C2(O)C(C=C(CO)CC3(O)C(=O)C(C)=CC32)C2C(C)(C)C12OC(=O)C(C)C (stereo not drawn) | inactive
N#Cc1ccc(COC[C@H]2O[C@@H](n3c(NCc4ccc(Cl)c(Cl)c4)nc4c(N)ncnc43)[C@H](O)[C@@H]2O)cc1 | inactive
COC1CC(O[C@H]2CC[C@]3(C)C4CC[C@]5(C)C(C6=CC(=O)OC6)=CCC56OC46CC[C@@H]3C2)OC(C)C1O[C@@H]1O[C@H](CO[C@@H]2O[C@H](CO)[C@@H](O)[C@H](O)[C@H]2O)[C@@H](O)[C@H](O)[C@H]1O (stereo partly drawn) | inactive
Cc1nc(NC(=O)N2CCCC2C(N)=O)sc1-c1ccnc(C(C)(C)C(F)(F)F)c1 (stereo not drawn) | inactive
C[C@H](Oc1cc(-n2cnc3ccc(CN4CCN(C)CC4)cc32)sc1C(N)=O)c1ccccc1C(F)(F)F | inactive
OC(CC1c2ccccc2-c2cncn21)C1CCCCC1 (stereo not drawn) | inactive
CC(C)/C=C1\NC(=O)C(C(C)C)n2c1nc1ccccc1c2=O (stereo not drawn) | inactive

Structure (SMILES) | Potency
CC(C)CCNc1ncccc1C(=O)N1CCN(Cc2ccccc2)CC1 | inactive
COc1cc2nc(N3CCN(C(=O)COc4c(OC)cccc4C(C)C)CC3)nc(N)c2cc1OC | inactive
CN(c1ccc(NC(=O)Nc2ccccc2)cc1)S(=O)(=O)c1cnn(-c2ccc(F)cc2)c1 | inactive
O=c1[nH]c2ccccc2n1CCN1CCN(c2cccc(C(F)(F)F)c2)CC1 | inactive
C/C=C(\C)C(=O)O[C@H]1C=CC(=O)O[C@H]1/C=C/[C@@H](O)[C@H](C)O | inactive
CCn1c(-c2nonc2N)nc2c(C#CCO)ncc(OCCCN)c21 | inactive
COc1ccc(CNCc2cccc3ccccc23)cc1 | inactive
Cn1ncc(Cl)c1-c1cc(C(=O)N[C@H](CN)Cc2ccc(F)c(F)c2)oc1Cl | inactive
CC(C)CCNC(=O)[C@H](CC(C)C)NC(=O)[C@H]1O[C@@H]1C(=O)O | inactive
CCN(CC)CCCCCCNc1cc(OC)cc2c(C)ccnc12 | inactive
COCC(c1ccc(C(F)(F)F)cc1)N1CCN(C2(C)CCN(C(=O)c3c(C)ncnc3C)CC2)CC1C (stereo not drawn) | inactive
COc1cc(NC(=O)c2cccc(-n3cc(NC(=O)Nc4cccc(C)c4)cn3)c2)cc(OC)c1OC | inactive
CC1(C)CN(C(=O)c2ccc(-c3cccc4nc(NC(=O)C5CC5)nn34)cc2)C1 | inactive
COC(CCc1ccc(O)cc1)CC(=O)CCc1ccc(O)cc1 (stereo not drawn) | inactive
C[C@@H]1C[C@H](C)CN(CCC(=O)Nc2ccc(Br)cc2)C1 | inactive
CC(=O)Nc1nc(C)c(-c2nc(N3CCCC(O)C3)no2)s1 (stereo not drawn) | inactive
CC1CCCC[C@H]2C(=O)C=C[C@H](O)[C@@H]2CC(=O)O1 (stereo partly drawn) | inactive
CCCc1cc(C)[nH]c(=O)c1CNC(=O)c1cc(-c2ccnc(N3CCN(C)CC3)c2)cc2c1cnn2C(C)C | inactive
C[C@H](CN(C)C)Oc1nc(Nc2cc3cccc(Cl)c3cn2)cnc1C#N | inactive
